For 20 compounds, residual activity results are on record in ChEMBL document CHEMBL2218924, “A broad activity screen in support of a chemogenomic map for kinase signalling research and drug discovery” (Biochem J, 2013).

For assay [1], the target named is ALK tyrosine kinase receptor (Homo sapiens) (UniProt Q9UM73). Particulars: at 10 µM.
The target of assay [2] is T1, Activin receptor type-1B (Homo sapiens) (UniProt P36896).
T1 sequence (whole entry): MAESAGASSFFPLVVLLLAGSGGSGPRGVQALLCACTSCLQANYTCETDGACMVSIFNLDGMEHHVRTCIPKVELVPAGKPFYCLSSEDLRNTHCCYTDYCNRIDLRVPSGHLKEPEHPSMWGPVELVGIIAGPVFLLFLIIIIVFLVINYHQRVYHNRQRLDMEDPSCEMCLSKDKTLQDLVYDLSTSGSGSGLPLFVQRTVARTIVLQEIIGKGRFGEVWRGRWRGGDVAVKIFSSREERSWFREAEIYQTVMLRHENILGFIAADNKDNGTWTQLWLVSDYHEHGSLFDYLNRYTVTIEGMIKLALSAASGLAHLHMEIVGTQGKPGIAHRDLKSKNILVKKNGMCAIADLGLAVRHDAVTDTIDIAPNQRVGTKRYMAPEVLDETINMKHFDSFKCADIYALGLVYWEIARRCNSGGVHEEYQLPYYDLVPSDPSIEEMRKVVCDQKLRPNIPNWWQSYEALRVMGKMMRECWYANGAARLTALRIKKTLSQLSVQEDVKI
Particulars: at 10 µM.

Assay [3] concerns the target T2, AMP-activated protein kinase, AMPK (Homo sapiens) (UniProt P54646+O43741+P54619+Q9UGJ0+Q9Y478+Q13131+Q9UGI9). The settings on record: at 10 µM.
Assay [4] deals with T3, Mitogen-activated protein kinase kinase kinase 5 (Homo sapiens) (UniProt Q99683).
T3 sequence (whole entry): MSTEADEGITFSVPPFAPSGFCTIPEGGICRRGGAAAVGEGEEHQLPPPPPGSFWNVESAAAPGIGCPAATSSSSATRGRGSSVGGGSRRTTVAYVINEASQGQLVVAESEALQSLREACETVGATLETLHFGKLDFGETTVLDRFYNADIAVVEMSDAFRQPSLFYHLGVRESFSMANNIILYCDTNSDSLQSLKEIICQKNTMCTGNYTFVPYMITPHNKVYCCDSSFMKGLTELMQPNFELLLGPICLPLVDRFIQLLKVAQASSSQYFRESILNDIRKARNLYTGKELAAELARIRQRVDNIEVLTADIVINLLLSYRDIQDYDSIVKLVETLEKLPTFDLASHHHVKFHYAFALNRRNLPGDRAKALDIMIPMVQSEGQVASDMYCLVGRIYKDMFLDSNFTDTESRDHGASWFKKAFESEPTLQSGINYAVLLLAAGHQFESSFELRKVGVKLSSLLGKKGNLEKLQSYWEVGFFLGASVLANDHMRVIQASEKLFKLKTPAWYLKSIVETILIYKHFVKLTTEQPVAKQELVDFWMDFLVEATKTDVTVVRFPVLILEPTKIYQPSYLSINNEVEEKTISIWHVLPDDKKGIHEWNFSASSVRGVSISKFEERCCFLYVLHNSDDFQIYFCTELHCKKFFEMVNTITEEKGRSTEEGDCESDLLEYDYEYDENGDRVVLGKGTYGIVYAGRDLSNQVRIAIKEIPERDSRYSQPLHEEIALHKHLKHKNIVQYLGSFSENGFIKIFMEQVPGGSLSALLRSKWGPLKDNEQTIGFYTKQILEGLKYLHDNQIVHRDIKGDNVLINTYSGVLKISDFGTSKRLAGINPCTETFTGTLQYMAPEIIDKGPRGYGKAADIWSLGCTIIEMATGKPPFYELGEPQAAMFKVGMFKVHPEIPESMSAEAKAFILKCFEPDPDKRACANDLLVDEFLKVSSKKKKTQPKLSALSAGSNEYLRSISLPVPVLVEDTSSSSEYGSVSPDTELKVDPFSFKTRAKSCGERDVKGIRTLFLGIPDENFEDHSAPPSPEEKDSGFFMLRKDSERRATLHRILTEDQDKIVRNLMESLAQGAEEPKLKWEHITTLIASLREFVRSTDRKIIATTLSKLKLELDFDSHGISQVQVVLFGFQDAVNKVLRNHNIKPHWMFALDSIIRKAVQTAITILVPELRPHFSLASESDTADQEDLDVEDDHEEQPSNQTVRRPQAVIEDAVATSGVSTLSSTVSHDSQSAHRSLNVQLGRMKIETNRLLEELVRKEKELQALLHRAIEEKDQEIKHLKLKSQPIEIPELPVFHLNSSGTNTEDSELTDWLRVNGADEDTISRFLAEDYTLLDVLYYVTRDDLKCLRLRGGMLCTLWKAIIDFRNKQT
The settings on record: at 1 µM.

For assay [5], the target named is T1, Activin receptor type-1B (Homo sapiens). Particulars: at 1 µM.
Assay [6] concerns the target T4, AMP-activated protein kinase (AMPK) alpha-1/beta-1/gamma-1 (Homo sapiens) (UniProt P54619+Q9Y478+Q13131). Particulars: at 1 µM.
Assay [7] addresses T4, AMP-activated protein kinase (AMPK) alpha-1/beta-1/gamma-1 (Homo sapiens). The settings on record: at 10 µM.
The target of assay [8] is T2, AMP-activated protein kinase, AMPK (Homo sapiens). Particulars: at 1 µM.
Assay [9] deals with T5, NUAK family SNF1-like kinase 1 (Homo sapiens) (UniProt O60285).
T5 sequence (whole entry): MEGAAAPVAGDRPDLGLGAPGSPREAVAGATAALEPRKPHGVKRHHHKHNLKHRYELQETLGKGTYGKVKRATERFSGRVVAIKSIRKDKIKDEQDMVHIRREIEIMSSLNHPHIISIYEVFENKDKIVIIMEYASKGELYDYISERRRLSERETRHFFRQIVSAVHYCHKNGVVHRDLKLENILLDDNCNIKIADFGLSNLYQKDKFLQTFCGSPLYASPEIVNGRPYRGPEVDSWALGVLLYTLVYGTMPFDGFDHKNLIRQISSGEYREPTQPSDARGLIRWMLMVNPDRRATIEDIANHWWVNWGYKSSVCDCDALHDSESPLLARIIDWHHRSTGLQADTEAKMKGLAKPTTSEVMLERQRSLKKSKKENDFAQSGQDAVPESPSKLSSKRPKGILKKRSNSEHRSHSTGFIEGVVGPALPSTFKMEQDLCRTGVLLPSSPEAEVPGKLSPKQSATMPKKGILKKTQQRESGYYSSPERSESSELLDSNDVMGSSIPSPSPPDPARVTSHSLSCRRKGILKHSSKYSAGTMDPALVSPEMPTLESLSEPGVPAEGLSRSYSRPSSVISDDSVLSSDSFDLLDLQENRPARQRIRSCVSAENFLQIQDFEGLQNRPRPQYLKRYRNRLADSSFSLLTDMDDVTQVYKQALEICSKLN
Particulars: at 1 µM.

Assay [10] addresses T5, NUAK family SNF1-like kinase 1 (Homo sapiens). Particulars: at 10 µM.

Sequence of ALK tyrosine kinase receptor (Homo sapiens) (Q9UM73 19-1620 limits assumed): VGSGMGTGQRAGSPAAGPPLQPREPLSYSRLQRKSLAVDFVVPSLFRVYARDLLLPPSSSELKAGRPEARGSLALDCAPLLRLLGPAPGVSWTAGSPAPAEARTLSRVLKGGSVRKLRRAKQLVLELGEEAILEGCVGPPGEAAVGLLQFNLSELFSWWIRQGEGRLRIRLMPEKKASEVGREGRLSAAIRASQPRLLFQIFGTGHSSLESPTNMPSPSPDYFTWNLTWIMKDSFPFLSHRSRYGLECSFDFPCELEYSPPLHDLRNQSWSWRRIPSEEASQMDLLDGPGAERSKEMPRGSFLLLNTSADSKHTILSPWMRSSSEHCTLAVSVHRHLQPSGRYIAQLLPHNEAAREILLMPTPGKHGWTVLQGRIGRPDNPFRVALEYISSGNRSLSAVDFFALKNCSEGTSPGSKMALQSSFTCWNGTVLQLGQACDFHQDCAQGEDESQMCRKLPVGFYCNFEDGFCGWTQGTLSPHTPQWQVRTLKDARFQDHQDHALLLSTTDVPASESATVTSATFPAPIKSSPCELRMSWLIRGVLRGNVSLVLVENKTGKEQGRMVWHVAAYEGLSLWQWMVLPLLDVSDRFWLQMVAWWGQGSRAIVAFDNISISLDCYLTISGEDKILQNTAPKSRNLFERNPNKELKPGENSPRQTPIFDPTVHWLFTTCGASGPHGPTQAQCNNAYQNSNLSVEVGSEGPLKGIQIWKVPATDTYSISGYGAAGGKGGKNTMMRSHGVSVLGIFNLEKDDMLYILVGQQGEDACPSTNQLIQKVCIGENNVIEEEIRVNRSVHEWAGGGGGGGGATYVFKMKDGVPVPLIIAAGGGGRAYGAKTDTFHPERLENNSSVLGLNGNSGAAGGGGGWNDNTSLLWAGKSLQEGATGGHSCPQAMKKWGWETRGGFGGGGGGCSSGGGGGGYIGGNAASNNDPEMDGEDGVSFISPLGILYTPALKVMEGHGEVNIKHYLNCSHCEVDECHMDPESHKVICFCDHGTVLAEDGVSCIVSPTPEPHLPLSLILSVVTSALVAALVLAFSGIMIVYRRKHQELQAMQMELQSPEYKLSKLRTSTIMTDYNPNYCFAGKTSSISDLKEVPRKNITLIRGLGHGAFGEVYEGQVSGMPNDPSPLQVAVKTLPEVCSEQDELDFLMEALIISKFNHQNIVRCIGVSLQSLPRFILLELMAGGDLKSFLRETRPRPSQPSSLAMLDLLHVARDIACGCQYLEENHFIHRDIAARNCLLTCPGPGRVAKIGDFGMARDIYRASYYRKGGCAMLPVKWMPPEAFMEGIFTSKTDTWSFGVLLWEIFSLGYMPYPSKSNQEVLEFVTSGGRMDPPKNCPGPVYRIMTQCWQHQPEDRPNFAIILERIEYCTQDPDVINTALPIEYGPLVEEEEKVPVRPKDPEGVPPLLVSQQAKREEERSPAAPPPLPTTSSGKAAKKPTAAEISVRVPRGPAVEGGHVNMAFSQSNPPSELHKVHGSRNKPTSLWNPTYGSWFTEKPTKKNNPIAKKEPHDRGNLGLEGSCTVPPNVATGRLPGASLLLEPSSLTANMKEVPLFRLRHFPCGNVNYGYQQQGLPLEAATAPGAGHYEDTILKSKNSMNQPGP
T4 sequence (P54619 whole entry): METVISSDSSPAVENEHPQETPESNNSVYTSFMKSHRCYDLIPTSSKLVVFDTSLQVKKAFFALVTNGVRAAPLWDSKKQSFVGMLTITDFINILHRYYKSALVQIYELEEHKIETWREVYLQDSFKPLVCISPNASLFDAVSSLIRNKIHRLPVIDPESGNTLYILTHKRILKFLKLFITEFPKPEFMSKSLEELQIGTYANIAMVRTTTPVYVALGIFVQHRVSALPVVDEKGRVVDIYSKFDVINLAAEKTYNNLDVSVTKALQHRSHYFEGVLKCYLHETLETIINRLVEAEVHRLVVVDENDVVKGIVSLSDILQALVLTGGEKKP
T4 sequence (Q13131 whole entry partner): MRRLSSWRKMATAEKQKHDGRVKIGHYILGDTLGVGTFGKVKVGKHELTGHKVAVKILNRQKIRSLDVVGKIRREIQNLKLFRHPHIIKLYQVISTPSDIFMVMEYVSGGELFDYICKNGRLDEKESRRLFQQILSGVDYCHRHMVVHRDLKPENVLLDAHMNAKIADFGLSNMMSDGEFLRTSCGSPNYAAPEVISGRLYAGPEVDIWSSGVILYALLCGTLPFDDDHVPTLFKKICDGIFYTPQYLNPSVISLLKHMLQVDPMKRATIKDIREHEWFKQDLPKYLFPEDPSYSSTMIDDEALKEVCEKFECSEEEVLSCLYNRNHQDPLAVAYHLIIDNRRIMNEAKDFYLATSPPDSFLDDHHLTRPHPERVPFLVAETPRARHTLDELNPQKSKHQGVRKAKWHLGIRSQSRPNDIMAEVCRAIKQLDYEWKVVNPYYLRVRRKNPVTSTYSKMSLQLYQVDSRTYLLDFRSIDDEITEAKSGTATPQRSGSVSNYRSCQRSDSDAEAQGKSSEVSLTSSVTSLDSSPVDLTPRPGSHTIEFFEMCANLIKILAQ
T4 sequence (Q9Y478 2-270 partner limits assumed): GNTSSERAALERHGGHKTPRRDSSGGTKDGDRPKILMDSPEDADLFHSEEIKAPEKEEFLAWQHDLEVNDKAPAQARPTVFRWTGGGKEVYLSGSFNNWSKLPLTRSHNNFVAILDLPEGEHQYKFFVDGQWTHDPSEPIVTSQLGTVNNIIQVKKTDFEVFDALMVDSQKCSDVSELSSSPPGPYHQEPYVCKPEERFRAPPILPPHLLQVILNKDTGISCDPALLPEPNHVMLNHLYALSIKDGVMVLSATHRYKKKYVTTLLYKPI

`CN([C@@H](Cc1ccc(OS(=O)(=O)c2cccc3cnccc23)cc1)C(=O)N1CCN(c2ccccc2)CC1)S(=O)(=O)c1cccc2cnccc12`: the residual activity in assay [1] was determined as 57%; in assay [2] it was 86%; in assay [3], 86%; in assay [4], 115%.
For `Nc1nc(Nc2ccc(S(N)(=O)=O)cc2)nn1C(=O)c1c(F)cccc1F`, the residual activity in [1] came out at 38%; in [5], 100%; in assay [2], 47%; in assay [6] it was 58%; in [7] it was 11%; in assay [8], 47%. Moreover, the residual activity worked out at 15% in assay [3], 4% in assay [9], 7% in assay [10] and 102% in assay [4].
On to `O=c1cc(N2CCOCC2)oc2c(-c3ccccc3)cccc12`, for which, in assay [1], the residual activity was 53%.
Consider `CC(C)(C)n1nc(Cc2cccc3ccccc23)c2c(N)ncnc21`, for which the residual activity in assay [1] amounted to 49%; in assay [5], 129%; in [2], 60%; in [6], 103%; in assay [7] it was 72%; in assay [8] it was 89%. The residual activity is 74% in assay [3], 105% in assay [9], 92% in [10] and 111% in assay [4].
Turning to `CCCC(=O)Oc1ccc2[nH]c(C(=O)c3cc4ccccc4[nH]3)cc2c1`, the residual activity in assay [1] was determined as 99%; in assay [5], 132%; in assay [2], 98%; in [6], 85%; in assay [7], 81%; in assay [8], 91%. Moreover, the residual activity in assay [3] was 96%; in [9], 98%; in assay [10] it was 84%.
Regarding `CCOc1nc(NC(=O)Cc2cc(OC)ccc2OC)cc(N)c1C#N`, the residual activity in assay [1] was 69%.
Turning to `O=C(c1ccccc1)c1ccc(N2CCOCC2)cc1O`, the residual activity in assay [5] was 123%; in assay [6], 98%; in assay [7] it was 72%; in [8] it was 89%; in [3] it was 81%; in assay [10], 90%. Moreover, the residual activity in assay [4] worked out at 91%.
Consider `COc1cc2c(cc1OC)-c1n[nH]c(Nc3cccc(F)c3)c1C2`, for which the residual activity in assay [6] was determined as 80%; in [7], 65%; in assay [3], 69%; in assay [10] it was 68%; in [4] it was 74%.
`COc1ccc(-c2cnc3c(-c4ccsc4)cnn3c2)cc1`: the residual activity in assay [5] stood at 126%; in [2], 88%; in assay [8], 88%; in assay [3], 79%; in assay [4], 82%.
Turning to `Nc1nccc(-c2c(-c3ccc(F)cc3)ncn2C2CCNCC2)n1`, the residual activity in [2] came to 40%; in assay [3], 70%; in assay [10], 77%.
For `COc1cc2nccc(Oc3ccc(NC(=O)Nc4cc(C)on4)c(Cl)c3)c2cc1OC`, the residual activity in assay [5] is 105%; in assay [2], 57%; in [3], 82%.
For `CSc1nc(-c2ccc(F)cc2)c(-c2ccnc(NC(C)c3ccccc3)c2)[nH]1` (stereo unspecified), the residual activity worked out at 56% in assay [1]; 88% in assay [6]; 59% in assay [7]; 80% in assay [8]; 56% in assay [3]; 101% in assay [9]. The residual activity in assay [10] worked out at 60%; in [4] it was 101%.
For the compound `COc1ccc(COc2ccc(Cc3cnc(N)nc3N)cc2OC)cc1`, the residual activity worked out at 120% in assay [5], 119% in assay [2] and 82% in [3].
Consider `O=C1Cc2c([nH]c3ccc([N+](=O)[O-])cc23)-c2ccccc2N1`, for which the residual activity in [6] came out at 48%; in assay [7] it was 40%; in assay [8], 18%; in assay [3], 36%; in assay [9], 10%; in assay [10], 9%. For the same compound, in [4], the residual activity was determined as 106%.
For `Cn1sc(=O)n(Cc2ccccc2)c1=O`, the residual activity in [1] turned out to be 71%; in assay [6], 83%; in assay [7], 82%; in assay [8], 89%; in [3], 90%; in assay [4] it was 81%.
As for `O=S(=O)(NCCNC/C=C/c1ccc(Br)cc1)c1cccc2cnccc12`, the residual activity in assay [6] was 52%; in assay [7], 15%; in assay [8], 60%; in assay [3], 19%; in [9], 42%; in assay [10], 11%.
Regarding `NCCNc1ncc(C(N)=O)c(Nc2cccc(C(F)(F)F)c2)n1`, the residual activity in [5] was 136%; in assay [9] it was 45%; in assay [10], 13%.
As for `O=S(=O)(c1cccc2cnccc12)N1CCCNCC1`, the figures for the residual activity in [1] and in [10] were 74% and 52%, respectively.
For `c1ccc(-c2cnc(Nc3ccc(OCCN4CCCC4)cc3)s2)cc1`, the residual activity in assay [5] turned out to be 131%; in assay [2], 115%; in assay [8], 81%; in [3], 28%; in assay [9], 74%; in [10], 27%.
In the case of `O=c1cc(N2CCNCC2)oc2c(-c3ccccc3)cccc12`, the residual activity in [1] is 49%; in assay [6], 95%; in assay [7], 75%; in [3], 71%; in assay [9], 91%; in [10], 82%. In addition, the residual activity in assay [4] is 90%.
